Compound activity (PubChem BioAssay)
Hits are enriched below; roughly 7% of the tested compounds scored in any of these assays.
GRIN3A LBD mod: modulators (binders) of human NR3A ligand-binding domain. 340,000 compounds, 2.5% hits. NR3A LBD differential scanning fluorimetry, Tm shift; 0% = protein alone, 100% = glycine-bound protein. Tm shift relative to glycine control, % at 25 µM;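 active = melting temperature shift of at least 10% of the positive control shift, at one fixed dose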
rCAG RNA binder: molecules binding r(CAG) RNA repeats. inhibition, % at 3 µM. r(CAG) RNA repeat, TO-PRO-1 dye displacement fluorescence. AID 651821. 370,000 compounds, 1.3% hits;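 active = inhibition above the plate cutoff, the mean of all test compounds on that plate plus 3 SD, cut at about 35% in these data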;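 note: 0% = DMSO alone and 100% = 100 µM mitoxantrone as full dye displacement; higher means more dye released from RNA so lower well fluorescence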
ADAM10 inh: inhibitors of human ADAM10 | 370,000 compounds, 0.62% hits | inhibition, % at 7 µM | recombinant ADAM10, EDANS/DABCYL FRET peptide cleavage, 3 h;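 active = inhibition above a per-campaign cutoff equal to the mean of compounds falling between control-based bounds plus 3 SD, cut at about 20% in these data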;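 note: 0% = DMSO wells while the 100% control is not disclosed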
proKLK7 act: activates the human kallikrein-7 zymogen; P49862; purified proKLK7, EDANS-DABCYL substrate fluorescence; 100% is mature enzyme control, 0% vehicle; activation, % at 7 µM; 370,000 compounds, 0.9% hits;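 active = activation above the mean of all tested compounds plus 3 SD, computed per campaign excluding outliers beyond control limits, cut at about 13% in these data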
AHR act: activates the human aryl hydrocarbon receptor. AHR-responsive luciferase reporter cells, luminescence. 320,000 compounds, 2.5% hits. activation, % at 5 µM. P35869. AID 2796; in the data active = activation above about 47%;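 note: 0% = vehicle wells and 100% = reference agonist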
ADAM17 inh: inhibits human ADAM17; P78536; recombinant ADAM17, EDANS/DABCYL FRET peptide cleavage; inhibition, % at 6.95 µM; 370,000 compounds, 0.83% hits; AID 720648;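 active = inhibition above the mean of compounds lying between control limits plus 3 SD, set per campaign, cut at about 8.5% in these data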;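 note: 0% = DMSO-only wells as the low control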
Target sequence (P78536 215-824 limits assumed): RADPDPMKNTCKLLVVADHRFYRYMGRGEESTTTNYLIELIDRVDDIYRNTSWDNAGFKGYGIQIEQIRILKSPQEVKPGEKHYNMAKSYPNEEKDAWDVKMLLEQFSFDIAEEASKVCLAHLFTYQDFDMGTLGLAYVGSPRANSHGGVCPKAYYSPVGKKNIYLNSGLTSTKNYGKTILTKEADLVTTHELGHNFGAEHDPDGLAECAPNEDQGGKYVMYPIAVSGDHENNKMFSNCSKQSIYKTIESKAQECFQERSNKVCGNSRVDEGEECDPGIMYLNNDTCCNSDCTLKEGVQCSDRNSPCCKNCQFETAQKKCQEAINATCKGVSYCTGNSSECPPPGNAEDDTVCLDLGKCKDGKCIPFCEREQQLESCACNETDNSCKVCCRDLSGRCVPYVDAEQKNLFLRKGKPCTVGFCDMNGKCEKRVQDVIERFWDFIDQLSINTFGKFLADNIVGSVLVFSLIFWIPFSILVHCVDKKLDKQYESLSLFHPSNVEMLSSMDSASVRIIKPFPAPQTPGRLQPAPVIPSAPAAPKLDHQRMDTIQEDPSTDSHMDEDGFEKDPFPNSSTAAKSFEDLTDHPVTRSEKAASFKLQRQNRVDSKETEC
Numbers without * were called inactive; / = no result shown.

SMILES | GRIN3A LBD mod | rCAG RNA binder | ADAM10 inh | proKLK7 act | AHR act | ADAM17 inh
COC(=O)[C@]12C[C@H](CC(=O)N3CCSCC3)C(=O)N(CCC3=CCCCC3)C1=C[C@H](C1CCCC1)O[C@@H]2C | / | 3.0 | 7.5 | 1.3 | / | 4.1
O=C(Cn1cnc2c(nnn2-c2ccc(F)cc2)c1=O)N1CCCc2ccccc21 | 0.1 | -0.2 | 3.3 | 0.5 | 0.6 | 2.2
O=C(OCc1cn(Cc2cccc(F)c2)nn1)N1CCCCC1 | / | 2.4 | -0.9 | 0.0 | / | -7.7
O=C(Nc1cc2c(cc1Cl)OCCO2)c1ccco1 | -1.3 | -1.9 | -10.2 | 0.3 | -11.4 | -2.4
CCN(CC)C(=O)CC[C@@H]1CC[C@]2(CCCN(S(=O)(=O)c3ccccc3)C2)O1 | / | -0.2 | -0.8 | 0.7 | / | -0.8
COc1cc2cc(C(=O)Nc3ccc4c(c3)OCCO4)[nH]c2cc1OC | 11.5* | 8.4 | 7.3 | 0.3 | -6.9 | 3.5
COC(=O)C1=C(C)N(Cc2cccc(C(F)(F)F)c2)C(=NCc2ccc(OC)cc2)NC1c1ccccc1 (stereo not drawn) | / | 10.3 | 5.0 | -0.1 | / | 1.9
Cc1ccccc1-c1nc(CS(=O)CC(=O)NCCc2ccc(Cl)cc2)c(C)o1 (stereo not drawn) | 488.6* | -1.6 | -5.2 | 1.1 | 0.9 | 1.9
S=c1nc[nH]c2c1sc1nc(-c3ccccc3)c3c(c12)CCCC3 | 12.2* | 21.4 | -8.7 | -0.6 | -3.9 | -1.5
O=C(Nc1ccc2c(c1)OCO2)c1cc(Cl)ccn1 | -0.9 | 4.6 | 0.1 | -0.4 | 66.5* | 1.9
O=c1c(-c2ccco2)nc2ccccc2n1C(c1ccccn1)c1nc2ccccc2[nH]1 (stereo not drawn) | / | 23.5 | -102.8 | 11.0 | / | -26.4
CC1=CC2=NC(=O)/C(=C\c3ccc(-c4cccc(Cl)c4)o3)C(=N)N2O1 | 22.2* | 4.8 | -5.8 | -7.8 | 69.9* | 0.8
O=C(c1ccc2oc(Cc3ccc(Cl)cc3)nc2c1)N1CCCCC1CCO (stereo not drawn) | 10.3* | -5.1 | 3.5 | 0.4 | -1.7 | -5.5
COc1ccc(OC)c(S(=O)(=O)NCc2cc(-c3ccccc3)no2)c1 | -3.0 | -2.5 | -5.6 | 0.1 | 51.4* | -3.6
Cc1ccccc1NC(=O)/C=C1\SC(=O)NC1=O | 0.7 | 1.0 | 3.2 | -0.3 | 1.2 | 0.1
Cc1ccsc1/C=N/NC(=O)c1ccccn1 | -2.9 | -4.4 | -7.8 | -0.7 | 16.6 | -2.0
COC[C@@H](O)[C@H]1OCc2cccc(OC)c2[C@@H]1/C=C/c1ccccc1 | / | 3.0 | -1.4 | 0.3 | / | 1.3
CCOC(=O)c1sc(NC(=O)c2ccc(Cl)s2)cc1C | 18.4* | 1.9 | -4.3 | 0.5 | -4.6 | 0.6
CCOc1ccc(Nc2ccc(N3C(=O)CCC3=O)cc2[N+](=O)[O-])cc1 | -0.9 | -0.5 | 4.0 | -0.2 | 3.0 | 0.0
CCCCC[C@@H]1C=C(C(=O)O)[C@H](c2ccc(CC)cc2)N1S(=O)(=O)c1ccc(C)cc1 | -3.3 | 8.1 | -9.8 | -0.4 | -0.5 | -5.5
CC(=O)Nc1ccc(-c2csc(Nc3ncccn3)n2)cc1 | 4.4 | 0.4 | 10.1 | 0.7 | 15.0 | -1.3
CC(C)CN1CCC1(C)C(=O)Nc1cc(-c2ccccc2)nn1C (stereo not drawn) | / | -2.0 | -2.9 | -0.2 | / | -1.1
C=CCc1c(C)nc(C)nc1N/N=C/c1ccccc1 | -1.1 | -4.4 | -4.9 | 0.2 | 65.7* | -3.1
CCOC(=O)C1CCCN(C(=O)c2cc(S(=O)(=O)N(C)C)ccc2N2CCCC2)C1 (stereo not drawn) | 11.5* | -6.4 | -11.3 | 0.3 | -2.3 | -5.2
O=C(c1cccc(S(=O)(=O)NCc2ccccc2)c1)N1CCN(Cc2ccccc2)CC1 | 15.1* | -7.3 | 5.4 | 0.7 | -0.7 | -3.8
SMILES | GRIN3A LBD mod | rCAG RNA binder | ADAM10 inh | proKLK7 act | AHR act | ADAM17 inh
COc1ccccc1CNC1CCC12CCC(c1ccccc1)CC2 (stereo not drawn) | / | / | -5.3 | / | / | -5.5
CCOC(=O)N1C(=O)C[C@](Sc2ccc(OC)cc2)(C(=O)N2CCCC2)[C@H]1c1ccc(OC)cc1 | / | 2.3 | -4.3 | 0.7 | / | -2.0
COc1ccc(NC(=S)N(CCc2c(C)[nH]c3ccc(C)cc23)Cc2cccnc2)cc1 | -7.7 | 5.2 | -5.8 | -0.5 | 53.9* | 2.1
O=C(Oc1ccc(-c2csnn2)cc1)c1cccs1 | 29.1* | -1.4 | -4.1 | -0.3 | -0.1 | -1.5
CC(C)(C)C(=O)OC12CCCN(C1)/C(=C/c1cccc(Cl)c1)C2 (stereo not drawn) | / | -2.2 | 3.4 | 0.4 | / | 2.6
O=C(NC1CCCC1)C1C(c2ccc(C(F)(F)F)cc2)=Nc2ccccc2N1C(=O)c1cc2ccccc2[nH]1 (stereo not drawn) | / | 11.2 | -43.2 | -2.5 | / | -13.0
O=C1S/C(=C\c2ccc(O)c([N+](=O)[O-])c2)C(=O)N1Cc1cccc([N+](=O)[O-])c1 | 3.5 | 7.7 | -14.3 | -0.2 | 0.2 | 2.3
CSc1ncccc1C(=O)Nc1nnc(C2CC2)s1 | -2.4 | 1.4 | -4.6 | 0.1 | 60.7* | -5.0
C=CCc1cccc(/C=N/NC(=O)CCCNc2ccc(C)cc2)c1O | 12.3* | 1.4 | 6.4 | -2.1 | 2.8 | 4.9
Cc1ccc(C)c(NC(=O)c2cc(-c3cc(C)c(C)cc3O)n[nH]2)c1 | 28.4* | 10.6 | 5.9 | -0.3 | -5.4 | -1.3
COc1ccc(CCNCC(O)COc2ccc(OC)cc2C(C)(C)C)cc1 (stereo not drawn) | 2.4 | 3.9 | -0.9 | -0.3 | 1.2 | 0.1
O=C(Nc1ccc(-c2cn3c(n2)SCC3)cc1)c1ccc2ccccc2n1 | 21.5* | 17.6 | 8.7 | -33.2 | -1.7 | -2.9
COc1ccc(-c2cc(=O)oc3c(O)c(O)ccc23)cc1 | 28.7* | 10.8 | 4.8 | -0.1 | 3.7 | 5.2
Cc1nc(/N=C(\N)NC(=O)c2ccccc2)nc2ccccc12 | -4.5 | / | / | / | 63.1* | /
Fc1ccc(C2=Nn3c(nnc3-c3n[nH]c4c3CCC4)SC2)cc1 | 2.5 | -4.3 | 1.8 | 0.3 | 53.7* | -5.3
COc1ccc(CN(C(=S)Nc2ccccc2)C2CC(=O)N(c3ccc(Cl)cc3)C2=O)cc1 (stereo not drawn) | 24.5* | 3.0 | 1.5 | 0.5 | 0.0 | -0.7
Cc1ccc(NC(=O)c2cc(-c3ccc(C)c(C)c3O)n[nH]2)cc1C | 34.9* | 3.3 | -3.2 | -0.5 | -2.3 | 1.2
COc1ccc2oc(C(=O)N(C)Cc3ccc(OC(F)F)cc3)c(C)c2c1 | 12.6* | -4.3 | -2.8 | -0.1 | 4.6 | -2.3
CSc1nc(-c2ccc(Cl)cc2Cl)[nH]c(=O)c1C#N | -7.7 | 42.6* | 15.3 | 0.2 | -2.6 | 1.4
COc1ccc(-c2cc(-c3cc(C)ccc3O)[nH]n2)cc1 | 13.8* | 15.4 | 17.1 | 0.3 | 26.6 | 5.0
NC(Cc1ccc(F)cc1)c1csc(Nc2ccc(C(=O)c3ccccc3)cc2)n1 (stereo not drawn) | / | 11.3 | -30.9 | -2.7 | / | -8.1
